# Screening results: PubChem, National Center for Advancing Translational Sciences (NCATS)
# Compounds with a hit are over-represented: about 18% of the library has one in this group of screens.
# Gal4-VP16 FLuc – inhibits Gal4-VP16 luciferase reporter, ROR gamma counter-screen. Drosophila S2 Gal4-VP16 UAS-luciferase, luminescence, 20 h. Potency, µM (doses to about 53.6 µM), for inactives: at the highest dose activity, negative = inhibition, actives largely listed as inhibitors. 310,000 compounds, 3.5% hits. AID 2546;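 also: Gal4-VP16 expression switched on by copper sulfate through the metallothionein promoter; potency is read from the fitted curve at half-maximal effect; nearly all actives have a fitted effect of over 50% in size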
# RORg inh – ROR gamma (mouse) transcription inhibition; P51450; Drosophila S2 Gal4-RORgamma UAS-luciferase reporter, 20 h; AID 2551; 310,000 compounds, 5.4% hits; Potency, µM (titrated, usually from 53.6 µM), for inactives: at the highest dose activity change, negative = inhibition, hits mostly inhibitors; also: potency is read from the fitted curve at half-maximal effect; nearly all actives have a fitted effect of over 60% in size
# Target sequence (P51450 whole entry, looked up, the tested form may be a part): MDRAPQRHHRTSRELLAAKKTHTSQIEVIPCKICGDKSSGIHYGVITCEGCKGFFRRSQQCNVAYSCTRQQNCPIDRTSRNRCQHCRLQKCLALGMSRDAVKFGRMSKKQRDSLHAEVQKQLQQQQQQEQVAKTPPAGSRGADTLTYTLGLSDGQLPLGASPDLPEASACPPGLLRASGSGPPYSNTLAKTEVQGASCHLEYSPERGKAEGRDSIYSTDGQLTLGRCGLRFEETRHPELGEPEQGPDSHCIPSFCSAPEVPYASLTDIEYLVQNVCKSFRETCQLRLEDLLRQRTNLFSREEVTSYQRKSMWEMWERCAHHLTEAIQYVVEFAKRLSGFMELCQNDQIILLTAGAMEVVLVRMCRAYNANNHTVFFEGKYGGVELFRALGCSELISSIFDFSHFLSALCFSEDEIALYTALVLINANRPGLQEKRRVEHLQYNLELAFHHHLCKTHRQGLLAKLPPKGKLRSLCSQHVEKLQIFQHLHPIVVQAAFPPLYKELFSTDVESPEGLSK
#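 Schneider cells (Drosophila), stable Gal4 DBD–ROR gamma + UAS-luc; 1 hr cmpd preincubation; Cu2+ induction 700 uM final; 20 hr ambient; luminescence.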
# DT40 TDP1 no CPT – qHTS for Inhibitors of human tyrosyl-DNA phosphodiesterase 1 (TDP1): qHTS in cells in absence of CPT | DT40 Tdp1-/- hTDP1 cells, no CPT, ATP luminescence, 48 h | Potency, µM (highest dose often 46.2 µM), for inactives: at the highest dose activity change, negative = growth inhibition, most hits filed as inhibitors | AID 686978, 2013 | 420,000 compounds, 15% hits; also: potency is read from the fitted curve at half-maximal effect; nearly all actives have a fitted effect of over 55% in size
#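 Compound effects on proliferation are scored in DT40 Tdp1-/-;hTDP1 cells in the absence of CPT. ATP levels (CellTiter-Glo luminescence) are recorded after a ≥48 hr, 37 °C incubation.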
# DT40 TDP1 CPT – DT40-hTDP1 cell growth loss with CPT; chicken DT40 Tdp1-/-;hTDP1 cells + 20 nM CPT, ATP luminescence, 48 h; Potency, µM (doses to about 46.2 µM), for inactives: at the highest dose activity change, negative = growth inhibition, usual class: inhibitors; 420,000 compounds, 12% hits; also: potency is read from the fitted curve at half-maximal effect; nearly all actives have a fitted effect of over 55% in size
#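 Cell growth measured by CellTiter-Glo luminescence after a minimum 48 h, 37 C compound exposure with 20 nM CPT in Tdp1-knockout DT40 cells stably expressing hTDP1, seeded 400/well; qHTS titration format.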
# LDHA inh – LDHA (human) enzyme inhibition. P00338. purified LDHA, NADH/diaphorase-resazurin fluorescence; hits give low values. activity change, % (values are at about 110 or 230 µM). 480,000 compounds, 0.15% hits. AID 1347041; in the data active = activity change below about -30%; inconclusive = mostly about -25% to -30%;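 also: plate controls were DMSO wells for no effect and wells without enzyme for full effect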
#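 LDH5 2 nM; NADH 0.06 mM, pyruvate 0.2 mM; 200 mM Tris pH 7.4, EDTA, Tween-20; 5 min RT. Detection: diaphorase 0.133 mg/mL + resazurin 37 µM, fluorescence ex540/em590 at 0 and 20 min; normalized to enzyme-free and DMSO wells.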
# IL-1B inflam inh – blocks inflammasome-driven IL-1 beta release; 360,000 compounds, 4.7% hits; THP-1 LPS/ATP IL-1B secretion, AlphaLISA, 16 h; hits give low values; activity change, % at 57.5 µM; in the data active = activity change below about -50%; inconclusive = mostly about -30% to -49%
#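 THP-1 cells pretreated 1 hr with compounds (up to 57.5 uM final), then stimulated with LPS (250 ng/mL final) plus ATP (1.25 mM final); secreted IL-1B measured by AlphaLISA after 16 hr, decreased signal indicating inhibition.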
# Active calls of the source: *; ? = inconclusive; . = no result shown; [ ] = another dose, or the depositor's remark. Unless noted, calls follow the shape of the dose curve; as a rule, active = well fitted curve in the direction sought with a large enough effect; inconclusive = small, poorly fitted or top-dose-only effect, or another doubt; inactive = no such curve, though single readings can be large; an effect the other way counts as inactive or inconclusive. Unless noted, % is scaled to controls: 0 for no effect and ±100 for the full control effect.
SMILES,Gal4-VP16 FLuc,RORg inh,DT40 TDP1 no CPT,DT40 TDP1 CPT,LDHA inh,IL-1B inflam inh
N#Cc1ccc(C(=O)NCCSC(F)(F)F)cc1,.,.,.,.,-3.2,.
O=c1c(-c2ccccc2)nnc2sc(-c3cccc(F)c3)nn12,.,.,.,.,-0.9,.
OCCN1CCN(c2cc(-c3ccc(CO)cc3)nc3ccnn23)CC1,.,.,-9.6%,-1.5%,-5.7,15.2
O=c1[nH]c(CO)nc2c1oc1ccccc12,-2.0%,10.3%,1.1%,8.6%,1.2,15.2
CCN(CC)CCNC(=O)C(=O)Nc1ccc2c(c1)N(S(=O)(=O)c1cccs1)CCC2,.,.,16.4µM*,14.6µM*,-3.1,-21.9
O=C(C1CC1)N1CCN(c2ccnc3cc(Cl)ccc23)CC1,2.8%,8.7%,?,?,-6.1,-7.9
CC(=O)c1ccc(NC(=O)/C=C/c2ccc(C)o2)cc1,.,.,?,14.6µM*,4.4,.
COc1cccc2oc(C(=O)c3cc(C)sc3C)cc12,.,.,.,.,8.4,.
CCOc1cc(/C=C/c2cc(C(=O)O)c3ccccc3n2)ccc1O,?,?,-8.4%,-3.3%,-5.1,0.0
CCSc1nnc(-c2ccncc2)o1,11.7%,26.9%,-2.0%,0.7%,-5.3,-20.6
CCn1cnc2c1c(=O)n(CC(=O)Nc1c(C)cccc1C)c(=O)n2Cc1ccccc1,.,.,.,.,-12.3,.
CCCN(CCC)CCCNC(=O)c1cc2c(-c3ccc(OC)c(OC)c3)nn(C)c2s1,-14.6%,-10.5%,4.61µM*,14.6µM*,5.9,-52.4*
CCCCC1(C)OC(=O)C(=Cc2ccc(-c3ccc(Cl)c(C(=O)O)c3)o2)C(=O)O1 (stereo not drawn),1.2%,-30.3%,-19.9%,-0.6%,-0.8,-14.8
CC(C)CS(=O)(=O)CCC(=O)O,.,.,.,.,-4.4,.
COc1cccc(OCC(O)CN2CCC(Cc3ccccc3)CC2)c1 (stereo not drawn),3.1%,13.5%,18.4µM*,?,-2.1,?
S=C(c1nc2ccccc2[nH]1)N1CCOCC1,6.31µM*,5.01µM*,?,?,5.8,-10.5
O=C(NCc1cccnc1)C1CCC1,.,.,.,.,9.0,.
CC/C(=N\NC(=O)c1cc(C)oc1C)c1ccc(OC(F)F)cc1,.,.,?,?,-0.9,18.4
O=C(CCOc1ccccc1)Nc1cnc2ccccc2c1,.,.,.,.,5.6,.
Cc1cc(C)c(/C=C/c2onc(C)c2S(=O)(=O)N2CCC(C(=O)NCc3ccccc3Cl)CC2)c(C)c1,.,.,?,-27.4%,-6.5,.
CCCc1nc2ccc(C)cn2c1Cc1ccsc1,.,.,9.2µM*,13µM*,2.6,35.6
CCC(C)OC(=O)c1ccc(-c2ccc(-c3ccc(C(=O)OC(C)CC)cc3)cc2)cc1 (stereo not drawn),.,.,.,.,-15.0,.
Cn1c(NCCc2ccccc2)cc(=O)n(C)c1=O,-13.1%,10.1%,-15.8%,0.0%,-5.2,-10.6
Cc1ccc(/C=C(/C#N)S(C)(=O)=O)c(C)c1,.,.,.,.,6.0,.
COc1cccc(C2=NOC(C(=O)NCc3cccnc3)C2)c1 (stereo not drawn),-5.2%,21.6%,?,-18.0%,-3.7,50.8
SMILES,Gal4-VP16 FLuc,RORg inh,DT40 TDP1 no CPT,DT40 TDP1 CPT,LDHA inh,IL-1B inflam inh
CC1CCN(S(=O)(=O)c2ccc(NC(=O)C3CSC4(C)CCC(=O)N34)cc2)CC1 (stereo not drawn),.,.,10.3µM*,?,-0.7,-5.8
Cc1ccc(-c2c(CN3CCN(c4cc(C)ccc4C)CC3)csc2C)cc1,.,.,16.4µM*,?,-4.8,.
Clc1ccccc1-n1nnnc1-c1ccncc1,.,.,.,.,-6.3,.
Cc1ccc(Cn2c(NCCc3ccccc3)nc3c2c(=O)n(C)c(=O)n3C)cc1,?,-33.1%,8.2µM*,6.51µM*,6.2,?
CC(/C=N/NC(=O)c1cc(-c2ccc(Cl)cc2)nc2ccccc12)=C\c1ccco1,2.3%,2.0%,3.26µM*,2.91µM*,8.6,2.7
COc1ccccc1-c1nc(C#N)c(N2CCN(C(=O)c3cccs3)CC2)o1,.,.,.,.,-6.3,.
COc1cc(OC)c(NC(=O)Nc2ccc3c(c2)N(C)C(=O)c2ccccc2S3)cc1Cl,.,.,5.8µM*,5.8µM*,3.4,.
Cc1cccc(Oc2nc(-c3ccccn3)nc3ccccc23)c1,2.24µM*,0.562µM*,1.03µM*,1.16µM*,0.6,-99.2*
COc1cc(C(=O)Oc2cccc(Nc3ncnc4ccccc34)c2)cc(OC)c1OC,?,33.2%,16.4µM*,23.1µM*,-4.0,-95.1*
CC(C)C(NC(=O)c1ccc2c(c1)NC(=O)CS2)c1cccs1 (stereo not drawn),.,.,.,.,4.3,.
CCN(CC)c1cc(C)nc(NCc2ccccc2)n1,.,.,.,.,10.3,.
CC1(C)CC(=O)C2=C(C1)OC(N)=C(C#N)C2c1ccc(-c2ccccc2)cc1 (stereo not drawn),.,.,.,.,9.1,.
COc1ccc(-c2nc3ccccc3o2)cc1NC(=O)c1ccc(-c2ccc(Br)cc2)o1,.,.,-20.3%,0.4%,-7.6,.
Cc1cc(NCCCN2CCOCC2)n2nc(C)c(-c3ccccc3)c2n1,2.9%,-14.6%,16.4µM*,16.4µM*,-4.5,-14.1
FC(F)(F)c1cccc(CSc2ncnc3ccccc23)c1,.,.,.,.,-1.1,.
COc1ccc(CNC(=O)C2CCN(c3nnc(C)c4c(C)n(-c5ccc(C)cc5)nc34)CC2)cc1,.,.,16.4µM*,?,-0.4,.
CC(C)(CNC(=O)c1ccc([N+](=O)[O-])c(Cl)c1)CNC(=O)c1ccc([N+](=O)[O-])c(Cl)c1,5.01µM*,?,20.6µM*,18.4µM*,-4.7,-112.5*
COC(=O)CSc1ccc(C#N)c(SCC(=O)OC)c1,-12.4%,6.8%,-22.1%,6.3%,-10.0,-105.1*
CCc1nn(C(CC)C(=O)NCCCN2CC(C)CC(C)C2)c(=O)c2cc3oc(C)cc3n12 (stereo not drawn),1.8%,-22.9%,?,16.4µM*,-1.8,-9.8
COc1ccc(Nc2ncc3c(n2)CC(c2ccc(C)cc2)CC3=O)cc1 (stereo not drawn),4.2%,17.3%,8.2µM*,?,-3.4,-3.3
Cc1cc(C)nc(CC#N)n1,.,.,.,.,-6.5,.
CC1CCCN(C(=O)c2sc3cc([N+](=O)[O-])ccc3c2Cl)C1 (stereo not drawn),4.7%,41.1%,16.4µM*,25.9µM*,-1.1,-17.7
COc1ccc(C(=O)N2CCC(C(=O)c3c(C)cc(C)cc3C)CC2)cc1,5.8%,15.0%,23.1µM*,?,-9.3,-4.1
